Screens from PubChem.
In the library only some 1.4% were active in any assay of this set; here they are far more common.
RN4220 kill: kills Staphylococcus aureus RN4220; S. aureus RN4220 growth, OD600, 16 h; inhibition, % (concentration not given with the values); actives 0.33% (n = 330,000); in the data active = inhibition above about 85%;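 note: plate controls were untreated cells for no effect and reference antibiotic for full effect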
BJeLR lethal: BJeLR cell viability loss. inhibition, % (test concentration not listed). AID 1554. actives 0.17% (n = 300,000). BJeLR (HRASV12) viability, CellTiter-Glo ATP luminescence, 48 h; in the data active = inhibition above about 50%
DUSP3 inh: inhibitors of human VHR1 phosphatase (DUSP3); actives 0.52% (n = 290,000); P51452; recombinant VHR phosphatase, pNPP absorbance; inhibition, % at 13.3 µM; in the data active = inhibition above about 50%
Target sequence (P51452 whole entry, looked up): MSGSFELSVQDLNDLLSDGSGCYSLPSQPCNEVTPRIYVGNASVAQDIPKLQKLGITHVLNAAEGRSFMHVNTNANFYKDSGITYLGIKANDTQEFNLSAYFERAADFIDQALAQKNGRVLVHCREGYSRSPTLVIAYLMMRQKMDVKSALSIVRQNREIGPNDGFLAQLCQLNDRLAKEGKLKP
PrPC surface inh: inhibitors of human cell surface prion protein PrPC | P04156 | TR-FRET read-out | inhibition, % at 13.8 µM | actives 0.43% (n = 370,000); in the data active = inhibition above about 24%; note: 0% = median of the test wells and 100% = reference compound wells
3CLpro inhibitor: SARS-CoV 3CLpro protease inhibition; inhibition, % at 6 µM; actives 0.14% (n = 290,000); recombinant SARS-CoV 3CLpro, quenched FRET peptide cleavage; P0C6X7; in the data active = inhibition above about 12%
Sa ugtP lethal: kills S. aureus RN4220 lacking UgtP. S. aureus RN4220 ugtP deletion, OD600 growth, 16 h. growth inhibition, % (concentration not given with the values). actives 0.54% (n = 330,000). AID 1259309; in the data active = growth inhibition above about 68%;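 note: plate controls were untreated wells for no effect and antibiotic for full effect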
Numbers without * were called inactive; . = not tested or not shown.

SMILES | RN4220 kill | BJeLR lethal | DUSP3 inh | PrPC surface inh | 3CLpro inhibitor | Sa ugtP lethal
Cc1c(C(=O)N(CCO)Cc2ccccc2)oc2c(F)cccc12 | 4.9 | -10.3 | 55.5* | 9.3 | -3.1 | 18.2
CCSCc1nnc(SCC(=O)Nc2ccc(OC)cc2)n1C | 12.9 | 11.8 | 57.4* | 0.0 | -0.1 | 3.7
C[C@@]12C(=O)N(c3cccc(Cl)c3)C(=O)N1C1c3ccccc3OCC1C2c1ccccc1 (some centres undefined) | 2.3 | . | . | . | . | 7.0
COC(=O)C1=C(C(=O)OC)C2Nc3ccccc3[C@@]23CC(C(=O)OC)N(C(=O)c2cc(C)oc2C)C3=N1 (some centres undefined) | 6.7 | . | . | . | . | 4.8
COC(=O)c1ccc(-c2cc(C(=O)O)c3cc4c(cc3n2)OCCO4)cc1 | 0.2 | 10.2 | 51.7* | -8.2 | -0.3 | 9.1
C[C@@]12C(=O)N(CC3CCCO3)CC(=O)N1C1c3cc(Cl)ccc3OCC1C2c1ccccc1 (some centres undefined) | 11.0 | . | . | . | . | 14.8
Cc1ccc(C(C)NC(=O)c2ccc3c(c2)OCCO3)cc1C (centres undefined) | 1.7 | 0.3 | 55.0* | -0.4 | -0.3 | 6.9
CNC(=O)c1cc2cc(OC)ccc2oc1=O | 2.2 | 0.6 | 11.6 | . | -1.2 | 2.7
O=C(NC(NC(=S)Nc1ccc(Cl)cc1Cl)C(Cl)(Cl)Cl)c1cccc([N+](=O)[O-])c1 (centres undefined) | 87.3* | -7.3 | 10.6 | 11.6 | 7.2 | 73.0
O=C(CSc1nc2ccccc2[nH]1)NN=C/C=C/c1ccccc1[N+](=O)[O-] | 98.2* | . | . | . | . | 97.3*
CCC(=O)/C=C1/Sc2ccccc2N1CC | 2.8 | -11.0 | -5.3 | -4.4 | 2.5 | -8.8
Cc1cccc2nc(-c3ccccc3)nc(NC(CO)c3ccccc3)c12 (centres undefined) | -4.8 | . | . | . | . | -25.7
O=C(O)Cn1c(=O)c(-c2ccccc2)nc2ccccc21 | 0.0 | -10.9 | -6.1 | -6.8 | 5.5 | 6.4
Cc1cc(C(=O)Nc2ccc(Br)cc2F)n(-c2ccccc2)n1 | 1.5 | -3.0 | 58.1* | -2.5 | -3.6 | 3.8
O=C(O)c1cc(-c2ccc(/C=C3/SC(=S)N(Cc4ccccc4)C3=O)o2)ccc1Cl | 96.6* | . | -25.7 | -5.6 | 3.8 | 100.6*
COC(=O)C1=C(c2ccc(S(C)(=O)=O)cc2)CC2CCC1N2C(=O)N1CCC(C)CC1 (centres undefined) | 2.0 | . | . | . | . | 5.3
C#CCOCCOCCOCCNc1nc(N2CCOCC2)nc(N2CCN(C(=O)CCCCCCCCCCNC(=O)C(C(C)O)n3cc(C)nn3)CC2)n1 (centres undefined) | 6.0 | . | . | . | . | -5.4
CN(C(=O)COC(=O)c1cc([N+](=O)[O-])ccc1N1CCCC1)C1CCS(=O)(=O)C1 (centres undefined) | 12.1 | -1.4 | 51.2* | -20.8 | -0.8 | 4.2
Cc1nnc(SCc2nc3scc(-c4ccccc4)c3c(=O)[nH]2)s1 | 3.7 | -1.1 | 10.1 | 3.7 | 1.0 | -0.1
COc1cc(CCCN2C(=O)C(=O)NCC2CCCCN)cc(OC)c1OC (centres undefined) | 5.8 | . | . | . | . | 4.0
Cc1ccc(S(=O)(=O)c2nc(S(C)(=O)=O)sc2N2CCN(C)CC2)cc1 | -2.5 | -3.1 | 55.5* | -1.0 | 3.3 | 1.6
Cc1nn(C)c(C(=O)Sc2cccc(Cl)c2)c1[N+](=O)[O-] | 26.8 | 7.9 | -7.8 | 0.9 | -2.2 | 92.7*
c1ccc(C2OC3c4cccc5cccc(c45)C3N2c2ccccc2)cc1 (centres undefined) | -6.0 | -4.5 | 9.4 | -22.7 | 3.3 | 84.4*
O=C1CC2c3c(cccc3CN1Cc1ccccc1Cl)CC(O)C2O (centres undefined) | 10.7 | . | . | . | . | 7.4
Cc1ccc(NCC(=O)c2ccccc2)cc1Cl | 2.0 | 15.2 | -5.4 | -6.9 | 5.6 | -1.3
SMILES | RN4220 kill | BJeLR lethal | DUSP3 inh | PrPC surface inh | 3CLpro inhibitor | Sa ugtP lethal
COc1ccc(C=C2C=C(C(C)(C)C)C(=O)C(C(C)(C)C)=C2)cc1OC | . | 79.9* | 15.6 | -1.1 | 4.3 | .
O=C(N/N=C/c1ccc(O)cc1)c1cc(-c2ccc3c(c2)OCO3)n[nH]1 | . | -0.9 | 22.5 | 24.9* | -0.7 | .
CC(C)(C)c1ccc2c(c1)OC(C(=O)N/N=C/c1ccc([N+](=O)[O-])o1)CO2 (centres undefined) | . | -9.3 | 56.6* | -7.5 | 2.3 | .
COc1ccc(N(C)S(=O)(=O)c2cccc(C(=O)Nc3nc4ccccc4[nH]3)c2)cc1 | 2.9 | -2.9 | 14.7 | 6.1 | 2.8 | -1.8
CNc1ccc2oc(CC3O[C@@]4(CCC3C)OC(C(C)C(=O)c3ccc[nH]3)C(C)CC4C)nc2c1C(=O)O (some centres undefined) | 96.4* | . | . | . | . | 99.5*
COC(=O)c1ccc(C(NC(=O)OCc2ccccc2)C(F)=CC(C)C(=O)NCc2ccc(OC)c(OC)c2)cc1 (centres undefined) | 2.0 | . | . | . | . | 10.3
C[C@H]1c2cccc(O)c2C(O)=C2C(=O)[C@]3(O)C(O)=C(C(N)=O)C(=O)[C@@H](N(C)C)C3[C@@H](O)C21 (some centres undefined) | . | 6.8 | . | 3.7 | . | .
COC(=O)C1=C(c2ccccc2)CC2CCC1N2C(=O)NCc1cccc2ccccc12 (centres undefined) | 0.1 | . | . | . | . | 9.3
Cc1ccc2c(Cl)cc(Cl)c(O)c2n1 | 99.4* | . | . | -0.5 | . | 99.1*
C/C(CCc1oc2ccc(Br)cc2c1-c1ccc(C)o1)=N/O | . | -2.2 | 27.1 | 5.9 | -2.5 | .
CC1SC(c2ccc(Cl)cc2Cl)NC1=O (centres undefined) | -1.3 | 4.3 | 57.3* | -0.4 | -0.5 | 2.8
O=Cc1[nH]c2ccccc2c1N(C(=O)CCl)c1ccc([N+](=O)[O-])cc1 | . | 111.2* | 23.7 | -16.4 | 6.7 | .
O=C(OCc1ccccc1)c1ccc(NCc2cc(O)ccc2O)cc1 | . | . | . | 46.1* | . | .
Cc1c(CCOC(=O)C23CC4CC(CC(C)(C4)C2)C3)sc[n+]1Cc1ccccc1 | 68.7 | 8.3 | 8.5 | -2.8 | 3.5 | 100.2*
Cc1cccc2cc(CN(CC3CCCO3)C(=O)c3cccnc3)c3nnnn3c12 (centres undefined) | -3.7 | 2.9 | 21.3 | 3.4 | 1.2 | -0.1
Cc1cc2c(cc1S(=O)(=O)Nc1ccc(OC(F)(F)F)cc1)OCC(=O)N2 | -8.3 | 6.5 | -1.9 | -2.4 | 4.3 | 91.7*
COc1cc(C=CC(=O)c2ccc([N+](=O)[O-])o2)ccc1O | 68.3 | . | . | . | . | 99.1*
Cc1cccc(NC(=O)[C@H](Cc2c[nH]c3ccccc23)NC(=O)[C@@H]2Cc3ccccc3CN2)c1 | 1.2 | 40.3 | 41.0 | -5.1 | 1.1 | -4.2
COC(=O)Cc1c(C)c2ccc(OC(=O)c3ccco3)cc2oc1=O | 5.6 | -14.8 | -7.0 | -3.3 | 2.4 | 8.3
CN1CCN(CC(=O)N2N=C(c3cccs3)CC2c2ccco2)CC1 (centres undefined) | 2.4 | 11.6 | -1.5 | -7.7 | -2.2 | -3.6
